This is a sample that favours compounds with a hit; in the whole collection about 9.2% have one here.
Rab9 prom act – activators of Rab9 promoter | Huh7 Rab9 promoter-luciferase reporter, luminescence, 24 h | Potency, µM (top dose mostly 9.22 µM), without a hit: at the top dose activation, negative = inhibition, usual class: activators | 320,000 tested, 2.8% active | AID 485297; also: % of control where 0% means no effect; nearly all actives have a fitted effect of over 60% in size
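Luminescence from Amplite-detected luciferase (10 minutes, ambient) reports Rab9 promoter activation. Before that, stable Rab9-luciferase Huh7 cells (1500/well, reduced-serum OP-MEM I plus 10% FBS) were exposed to compound for 24 hours at 37C.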
SMN2 splice up – increases expression of the SMN2 splice variant. HEK293 SMN2-luciferase splicing reporter, luminescence, 30-36 h. Potency, µM (doses to about 46.1 µM), without a hit: at the top dose activity change, positive = activation, hits mostly activators. 210,000 tested, 2.8% active; also: % of control where 0% means no effect; nearly all actives have a fitted effect of over 55% in size
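qHTS luciferase splicing reporter: luminescence rises when SMN2 exon 7 is included in transfected HEK293 cells. Compound exposure lasted 30-36 h at 37C, with 4.5 mM final sodium butyrate as control, followed by a ONE-Glo read.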
NPC1 promoter act – NPC1 promoter activation. AID 485313. 320,000 tested, 2.4% active. Huh7 NPC1 promoter luciferase reporter, 24 h. Potency, µM (titrated, usually from 9.22 µM), for the others: at the highest dose activation, hits mostly activators; also: % of control where 0% means no effect; nearly all actives have a fitted effect of over 60% in size
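Stable NPC1-promoter luciferase Huh7 line; cpd (DMSO) 24 h, 37 °C, 5% CO2; Amplite luciferase reagent 10 min RT; luminescence readout. qHTS format.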
ELG1 genotoxic – genotoxicity induction in ELG1-luciferase HEK293T cells. Potency, µM (highest dose often 46 µM), for inactives: top-dose activity change, positive = activation, most hits filed as activators. HEK293T ELG1-luciferase reporter, luminescence, 16 h. 330,000 tested, 1.3% active; also: % of control where 0% means no effect; nearly all actives have a fitted effect of over 60% in size
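HEK293T cells expressing luciferase-tagged ELG1 were exposed to compound or DMSO vehicle for 16 hr at 37 °C and 5% CO2. Luciferase activity was then measured with ONE-Glo after 30 min at room temperature.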
ELG1 repair inh – ELG1-dependent DNA repair inhibition | Potency, µM (top dose mostly 46.1 µM), for inactives: top-dose activity change, negative = inhibition, hits mostly inhibitors | AID 504467 | HEK293T ELG1-luciferase reporter, luminescence, 16 h; DNA damage induced by 5-fluorouridine | 330,000 tested, 2.3% active; also: % is scaled to controls: 0 for no effect and ±100 for the full control effect; nearly all actives have a fitted effect of over 55% in size
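HEK293T cells expressing luciferase-tagged ELG1 (2,000/well) received 5-Fluorouridine plus compound or DMSO for 16 hr at 37 °C. Luciferase was read by ONE-Glo luminescence after 30 min at room temperature.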
FLuc modulator – counter-screen for miR-21 project: firefly luciferase inhibitors or activators; P08659; purified FLuc, Km substrates, luminescence inhibition; Potency, µM (titrated, usually from 57.5 µM), for the others: at the highest dose activity change, negative = inhibition, usual class: inhibitors; 360,000 tested, 6.9% active; AID 588342;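 also: plate controls were vehicle for no effect and reference inhibitor for full effect; nearly all actives have a fitted effect of over 55% in size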
Target sequence (P08659 whole entry, looked up): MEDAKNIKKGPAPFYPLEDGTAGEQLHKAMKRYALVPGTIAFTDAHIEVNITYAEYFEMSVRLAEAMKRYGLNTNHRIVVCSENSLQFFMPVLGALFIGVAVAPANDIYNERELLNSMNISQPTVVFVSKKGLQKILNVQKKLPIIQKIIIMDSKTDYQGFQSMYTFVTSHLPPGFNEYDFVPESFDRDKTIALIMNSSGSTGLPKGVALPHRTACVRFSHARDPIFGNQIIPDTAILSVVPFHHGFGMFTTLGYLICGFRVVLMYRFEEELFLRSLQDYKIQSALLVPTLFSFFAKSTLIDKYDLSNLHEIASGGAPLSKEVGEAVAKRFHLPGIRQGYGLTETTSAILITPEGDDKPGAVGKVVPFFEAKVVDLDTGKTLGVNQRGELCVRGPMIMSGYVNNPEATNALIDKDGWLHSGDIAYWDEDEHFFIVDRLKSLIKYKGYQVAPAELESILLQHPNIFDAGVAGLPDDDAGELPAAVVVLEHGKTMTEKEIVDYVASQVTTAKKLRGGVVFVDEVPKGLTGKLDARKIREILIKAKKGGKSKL
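Biochemical qHTS of compounds, final roughly 60 µM downward over six points, against 10 nM purified firefly luciferase using Km concentrations of substrates (10 uM D-luciferin, 10 uM ATP) in Tris acetate pH 7.5 buffer; luminescence output.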
* hit, by the source's call; ? = inconclusive; . = no result given; [ ] = remark or other dose. Calls follow the shape of the dose curve; as a rule, active = well fitted curve in the direction sought with a large enough effect; inconclusive = small, poorly fitted or top-dose-only effect, or another doubt; inactive = no such curve, though single readings can be large; an effect the other way counts as inactive or inconclusive. Potency is read from the fitted curve at half-maximal effect.

SMILES	Rab9 prom act	SMN2 splice up	NPC1 promoter act	ELG1 genotoxic	ELG1 repair inh	FLuc modulator
Cc1ccc(-c2cc(C(=O)N3CCCCC3)c3ccccc3n2)cc1C	8.4%	.	18.2%	5.1%	?	2.39µM*
CCc1nnc(NC(=O)CSc2ccc(-c3nc4ccccc4[nH]3)cn2)s1	2.51µM*	?	?	?	?	?
COc1ccc(OC)c(C(=O)Cn2cnc3ccccc3c2=O)c1	-1.3%	.	1.7%	0.6%	-11.7%	-0.8%
CN(Cc1ccccc1)C(=O)COC(=O)c1cc2ccccc2oc1=O	.	.	.	-0.7%	0.0%	.
Oc1ccc(N=Nc2ccc3c(c2)OCCO3)c2cccnc12	-35.3%	-54.7%	-27.8%	6.9%	?	6.01µM*
CN(C)c1ccc(N=Nc2ccccc2C(=O)OCC(=O)N(C)c2ccccc2)cc1	22.6%	?	24.3%	-1.8%	13µM*	1.35µM*
COc1ccc(-c2cc3ccccc3oc2=O)cc1NC(=O)c1ccc(Br)o1	?	3.16µM*	?	?	?	2.1%
CCn1c(SCC(=O)Nc2ccc(Br)cn2)nnc1C1CC1	6.1%	.	3.2%	3.6%	14.3%	0.2%
Cc1cccc(NC(=S)NC(C)(C)CC(C)(C)C)c1	-23.4%	-28.7%	-6.3%	-13.5%	?	-2.0%
O=C(Nc1ccc(Cl)cc1)c1cc(-c2cccs2)on1	4.9%	.	1.7%	?	14.3%	?
CSCc1ccc(C(=O)Nc2ccc(C(N)=O)cc2)cc1	2.82µM*	11.2µM*	2µM*	14.6µM*	?	5.36µM*
CCc1nnc(NS(=O)(=O)c2ccc(N/C=C/C(=O)c3ccc(C)cc3)cc2)s1	-5.7%	?	0.4%	-0.2%	25.0%	23.9µM*
O=C(Nc1ccccc1F)c1ccc(-c2ccccc2)s1	.	?	.	.	.	1.51µM*
Cc1cc(C)c(NC(=O)COC(=O)C2CCCCC2)c(C)c1	-0.1%	.	-3.4%	1.5%	-0.2%	7.9%
COc1ccc(/C=C2\CN(Cc3ccccc3)C/C(=C\c3ccc(OC)cc3OC)C2=O)c(OC)c1	-0.4%	-48.7%	-7.3%	1.1%	?	0.4%
CCOC(=O)[C@@H](O)Cc1cnc2ccccc2n1	.	-12.1%[9.22 µM]	.	.	.	.
COc1ccc(CC(=O)Nc2ccc(/C(C)=N/NC(=O)c3ccc(OC)cc3OC)cc2)cc1	0.3%	.	0.0%	4.2%	-2.3%	3.0%
CC1(c2ccccn2)Nc2ccccc2-c2nc3ccccc3n21 (configuration not stated)	-0.2%	-8.6%	-6.0%	-3.0%	?	?
O=C(NCC1CCCO1)c1cccc2c1C(=O)c1ccc(N3CCC(Cc4ccccc4)CC3)cc1S2(=O)=O (configuration not stated)	.	.	.	-12.7%	2.59µM*	.
CCCCNC(=O)c1cc(-c2ccc(OC)c(OC)c2)on1	16.2%	-2.0%	14.0%	12.3%	?	-11.0%
Cc1ccc(N(CCC#N)C(=O)CCl)cc1C	-42.1%	-117.2%	-34.8%	-9.6%	18.4µM*	12.3%
O=C(COC(=O)c1ccccn1)Nc1nc(-c2ccccc2)cs1	21.0%	.	0.1%	23.9%	?	?
O=C(Nc1ccc(F)cc1)c1csc(Cc2ccccc2)n1	?	1.2%	?	5.7%	?	5.36µM*
CCCN(CC(=O)Nc1ccccc1OC)C(=O)CCC(=O)c1ccc(Cl)s1	-3.1%	.	-4.8%	-1.7%	-9.4%	-10.5%
Cc1nnc(NC(=O)c2ccc3c(c2)OCO3)s1	3.55µM*	.	?	?	?	13.5µM*
SMILES	Rab9 prom act	SMN2 splice up	NPC1 promoter act	ELG1 genotoxic	ELG1 repair inh	FLuc modulator
Nc1ccc(N=Nc2ccccc2)c2cccnc12	-17.4%	.	18.5%	16.1%	?	21.3µM*
Cc1cc(NC(=O)c2c(F)cccc2Cl)no1	-1.1%	21.1%	3.9%	-1.5%	?	-13.2%
COc1ccc(OCC(=O)Nc2ccc(N3CCOCC3)cc2)cc1	5.1%	14.5%	9.5%	0.3%	-13.3%	-1.3%
O=C(Nc1cccc(Cl)c1)O/N=C\c1ccncc1	1.0%	.	-0.5%	0.3%	6.3%	?
CCOc1ccc(CNC(=S)N/N=C\c2ccc([N+](=O)[O-])cc2)cc1	-1.6%	-38.1%	5.1%	?	-16.8%	5.9%
O=C(N1CCN(c2ccccn2)CC1)C(Cl)(Cl)Cl	13.7%	3.98µM*	6.0%	0.9%	?	-14.2%
CC(C)(C)c1ccc(C(=O)c2c[nH]c(C(=O)O)c2)cc1	?	12.6µM*	?	13.2%	?	2.13µM*
CCOC(=O)C1(Cc2ccccc2C)CCCN(C(=O)c2ccccn2)C1 (configuration not stated)	7.3%	.	0.3%	-2.7%	?	?
Cc1cc2ncc(-c3cccs3)nc2cc1C	3.98µM*	.	0.891µM*	?	?	0.338µM*
Cc1c(O)ccc(-c2[nH]ncc2-c2nc3ccccc3s2)c1O	2.3%	3.6%	-2.4%	-7.7%	?	3.5%
Cc1cnc(NC(=O)c2cc3c(s2)CCCC3)s1	0.708µM*	?	?	?	?	0.269µM*
O=C(CCC(=O)N(CC(=O)NC1CCCC1)Cc1ccccc1)Nc1nccs1	-1.0%	.	2.6%	-3.2%	-3.0%	0.3%
CC(C)(C)c1ccc(OCCC(=O)OCC(=O)NCc2ccccc2)cc1	-5.5%	.	0.1%	5.6%	-1.2%	19µM*
Cc1ccc(-c2cc(N)nc(-c3ccccc3)c2)cc1	20.6%	.	24.3%	?	?	13.5µM*
Cc1ccc(C(=O)Nc2nc(-c3ccccn3)cs2)o1	-1.2%	.	-1.5%	3.8%	?	19µM*
O=C(Nc1nc(-c2ccccc2)cs1)c1ccc(Br)o1	20.4%	-5.4%	10.8%	5.5%	?	23.9µM*
COCCn1c(N2CCN(c3ccc(OC)cc3)CC2)nc2c1c(=O)n(C)c(=O)n2C	8.8%	5.9%	6.4%	-2.7%	18.4µM*	-2.7%
CN=c1scc(-c2ccccc2Br)n1/N=C/c1ccc[nH]1	?	.	?	0.461µM*	?	1.07µM*
Cc1ccc(Nc2nc(CSc3nnc(-c4ccccc4)n3C)cs2)cc1	?	?	?	?	?	1.2µM*
Cc1cc2ncc(C(=O)Nc3ccsc3C(=O)O)c(C)n2n1	?	-1.6%	?	?	?	12µM*
Cc1ccc(C2(C)NC(=O)N(CC(=O)Nc3nc(-c4ccccn4)cs3)C2=O)cc1 (configuration not stated)	-4.0%	.	-6.1%	-7.8%	?	?
CCN(CC(=O)NCc1cccs1)C(=O)c1ccc(-c2ccc(F)cc2)o1	.	.	.	-5.1%	?	.
